A selection: hits, their analogues and other compounds. The true share with any hit is near 19%.
HepG2 viability – HepG2 cytotoxicity, counter-screen for TGF-b inhibitors; HepG2 CAGA-GFP viability, ATP luminescence, 18 h; Potency, µM (series often up to 46.1 µM), most hits filed as cytotoxic; 0.76% of 410,000 active; AID 588856
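CellTiter-Glo luminescence gave cytotoxicity after 18 hours at 37 degrees C. The cells were HepG2 CAGA-GFP in 1% FBS DMEM, stimulated with 500 pg/mL TGF-beta after compound addition. %Activity was normalised to no-cell wells (complete cell-killing) and DMSO (no toxicity), and curves were fitted and classified.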
IL1B secr inh – blocks inflammasome-driven IL-1 beta release | 4.7% of 360,000 active | AID 743279 | activity change, % at 57.5 µM | THP-1 LPS/ATP IL-1B secretion, AlphaLISA, 16 h; stronger effect = lower value; in the data active means activity change below about -50%; inconclusive means mostly about -30% to -49%
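THP-1 cells pretreated 1 hr with compounds (up to 57.5 uM final), then stimulated with LPS (250 ng/mL final) plus ATP (1.25 mM final); secreted IL-1B measured by AlphaLISA after 16 hr, decreased signal indicating inhibition.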
ASM inhibitor – human S-ASM enzyme inhibition; P17405; placental ASM, HMU-PC fluorogenic substrate, 60 min; Potency, µM (top dose mostly 57.5 µM), usual class: inhibitors; 0.006% of 340,000 active; AID 504937
Target sequence (P17405 47-631 limits assumed): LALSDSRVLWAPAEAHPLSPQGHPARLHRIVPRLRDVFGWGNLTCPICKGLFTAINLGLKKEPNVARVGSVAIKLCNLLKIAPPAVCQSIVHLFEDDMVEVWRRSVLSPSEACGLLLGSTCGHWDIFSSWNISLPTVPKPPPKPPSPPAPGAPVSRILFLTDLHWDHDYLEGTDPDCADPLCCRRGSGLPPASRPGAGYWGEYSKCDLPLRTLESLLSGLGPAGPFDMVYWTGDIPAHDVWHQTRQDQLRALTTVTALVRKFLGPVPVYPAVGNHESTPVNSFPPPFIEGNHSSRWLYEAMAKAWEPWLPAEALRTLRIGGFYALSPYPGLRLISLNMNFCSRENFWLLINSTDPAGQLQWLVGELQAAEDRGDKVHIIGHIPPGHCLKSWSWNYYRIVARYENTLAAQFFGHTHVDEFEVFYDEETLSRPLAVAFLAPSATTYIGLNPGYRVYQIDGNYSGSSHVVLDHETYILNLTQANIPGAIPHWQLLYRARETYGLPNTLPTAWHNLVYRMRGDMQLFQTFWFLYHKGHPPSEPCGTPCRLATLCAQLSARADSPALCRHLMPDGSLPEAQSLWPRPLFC
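Human placenta-derived ASM preincubated with compound 10 min at room temperature, then reacted with 9 uM (final) fluorogenic HMU-PC substrate for 60 min at 37 C. Stop solution raises pH to 10; fluorescence read at Ex 386/Em 447 nm.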
DT40 TDP1 CPT – growth inhibition of DT40 Tdp1-/-;hTDP1 cells with camptothecin (screen for TDP1 inhibitors). Potency, µM (series often up to 46.2 µM), usual class: inhibitors. AID 686979. chicken DT40 Tdp1-/-;hTDP1 cells + 20 nM CPT, ATP luminescence, 48 h. 12% of 420,000 active; further: nearly all actives have a fitted effect of over 55% in size
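Chicken DT40 Tdp1-/- cells complemented with human TDP1, 400 cells/well, exposed to compounds plus 20 nM camptothecin for at least 48 h at 37 C; viability read as ATP content by CellTiter-Glo luminescence.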
TGFb inhibitor – TGF-b pathway inhibition; Potency, µM (series often up to 46.1 µM), actives largely listed as inhibitors; 1.2% of 410,000 active; HepG2 CAGA-GFP TGF-b/SMAD3 reporter, GFP fluorescence, 18 h; TGF-beta stimulated, 500 pg/mL final; further: nearly all actives have a fitted effect of over 65% in size
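Inhibition was scored as loss of TGF-beta-induced (500 pg/mL final, 18 hours, 37 degrees C) GFP in HEPG2 cells carrying a CAGA-GFP reporter, in DMEM with 1% FBS. Well GFP was summed per cell; Activity was normalised to unstimulated and stimulated DMSO wells, then concentration-response fitting.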
TDP1 cell noCPT – qHTS for Inhibitors of human tyrosyl-DNA phosphodiesterase 1 (TDP1): qHTS in cells in absence of CPT | AID 686978, 2013 | 15% of 420,000 active | Potency, µM (top dose mostly 46.2 µM), usual class: inhibitors | DT40 Tdp1-/- hTDP1 cells, no CPT, ATP luminescence, 48 h; further: nearly all actives have a fitted effect of over 55% in size
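Camptothecin absent (DMSO only). Human TDP1-complemented DT40 knockout cells, 400 cells/well, 37 °C for minimum 48 hr; ATP measured via CellTiter-Glo, 30 min dark incubation, luminescence.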
Numbers stand for hits. Unless noted, the call rests on the fitted dose curve; in most records, active means well fitted curve in the direction sought with a large enough effect; inconclusive means small, poorly fitted or top-dose-only effect, or another doubt; inactive means no such curve, though single readings can be large; an effect the other way counts as inactive or inconclusive.

Results for COc1ccc(S(=O)(=O)CCc2nnc(NC(=O)c3ccc(F)cc3)s2)cc1 ?
HepG2 viability: inactive; IL1B secr inh: inactive; ASM inhibitor: inactive; DT40 TDP1 CPT: inactive; TGFb inhibitor: inactive; TDP1 cell noCPT: inactive

What do the screens show for `Cc1ccc(CCc2nnc(SCC(=O)Nc3ccccc3Cl)n2-c2ccccc2)o1`?
HepG2 viability: inactive; IL1B secr inh: -64; ASM inhibitor: inactive; DT40 TDP1 CPT: inconclusive; TGFb inhibitor: inactive; TDP1 cell noCPT: inconclusive

What do the screens show for `CN(C(=O)C1CCN(S(=O)(=O)c2ccccc2[N+](=O)[O-])CC1)C1CCCCC1`?
HepG2 viability: inactive; IL1B secr inh: inactive; ASM inhibitor: inactive; DT40 TDP1 CPT: inconclusive; TGFb inhibitor: inactive; TDP1 cell noCPT: inconclusive

What do the screens show for `CN(Cc1cccs1)C(=O)Cc1csc(-c2ccccc2)n1`?
HepG2 viability: inactive; IL1B secr inh: inactive; ASM inhibitor: inactive; DT40 TDP1 CPT: inactive; TGFb inhibitor: inactive; TDP1 cell noCPT: inactive

What do the screens show for `O=C(Nc1ccc2c(c1)OCCO2)C(c1ccnc2ccccc12)N1CCN(C/C=C/c2ccccc2)CC1` (stereo not given)?
HepG2 viability: inactive; IL1B secr inh: inactive; DT40 TDP1 CPT: inconclusive; TGFb inhibitor: inconclusive; TDP1 cell noCPT: 23µM

Results for COc1ccc(-n2nc(C(=O)O)c3ccccc3c2=O)cc1 ?
HepG2 viability: inactive; IL1B secr inh: inactive; ASM inhibitor: inactive; DT40 TDP1 CPT: inactive; TGFb inhibitor: inactive; TDP1 cell noCPT: inactive

What do the screens show for `N/N=C(\Cc1cscn1)c1ccc(O)cc1O`?
HepG2 viability: inactive; IL1B secr inh: inactive; ASM inhibitor: inactive; DT40 TDP1 CPT: inactive; TGFb inhibitor: inactive; TDP1 cell noCPT: inconclusive

Results for CSc1ccc(C2C(C#N)=C(N)Oc3c2ccc(=O)c2c(C)oc(C)c32)cc1 (stereo not given) ?
HepG2 viability: inactive; IL1B secr inh: inactive; ASM inhibitor: inactive; DT40 TDP1 CPT: 18µM; TGFb inhibitor: inactive; TDP1 cell noCPT: 16µM

What do the screens show for `CC(C)(C)OCC1CO1` (stereo not given)?
HepG2 viability: inactive; IL1B secr inh: inactive; ASM inhibitor: inactive; DT40 TDP1 CPT: inactive; TGFb inhibitor: inactive; TDP1 cell noCPT: inactive

Results for Cc1ccc(CN=c2c([N+](=O)[O-])nn(-c3ccc(Cl)cc3)n2O)cc1 ?
HepG2 viability: inactive; IL1B secr inh: inactive; ASM inhibitor: inactive; DT40 TDP1 CPT: inconclusive; TGFb inhibitor: inactive; TDP1 cell noCPT: inconclusive

What do the screens show for `Cc1cccc(C)c1OCc1cc(C(=O)N2CCN(Cc3nccn3C)CC2)no1`?
HepG2 viability: inactive; IL1B secr inh: inactive; ASM inhibitor: inactive; DT40 TDP1 CPT: inactive; TGFb inhibitor: inactive; TDP1 cell noCPT: inactive

What do the screens show for `COc1ccc(C(=O)Nc2nc3c(s2)Cc2cc(OC)ccc2-3)cc1`?
HepG2 viability: inactive; IL1B secr inh: -53; ASM inhibitor: inactive; DT40 TDP1 CPT: inconclusive; TGFb inhibitor: inactive; TDP1 cell noCPT: inconclusive

Results for Cn1c(=O)[nH]c(=O)c2c1nc(CN1CCN(c3ccccc3F)CC1)n2CCCc1ccccc1 ?
HepG2 viability: inactive; IL1B secr inh: inactive; ASM inhibitor: inactive; DT40 TDP1 CPT: inconclusive; TGFb inhibitor: inactive; TDP1 cell noCPT: 14.1µM

How did CCO/C=C/C(O)(CNC(=O)c1ccc(C(C)(C)C)cc1)C(F)(F)F (stereo not given) do in these assays?
HepG2 viability: inactive; IL1B secr inh: inactive; ASM inhibitor: inactive; DT40 TDP1 CPT: inconclusive; TGFb inhibitor: inactive; TDP1 cell noCPT: 16µM

Results for COc1ccc(N2CCN(C(=O)c3cccc(S(=O)(=O)N4CCCc5ccccc54)c3)CC2)cc1 ?
HepG2 viability: inactive; IL1B secr inh: inactive; ASM inhibitor: inactive; DT40 TDP1 CPT: inconclusive; TGFb inhibitor: inconclusive; TDP1 cell noCPT: inconclusive

What do the screens show for `Cc1ccc(CNC(=O)CCCCn2c(=O)c3ccccc3n(Cc3c(C)cc(C)cc3C)c2=O)cc1`?
HepG2 viability: inactive; DT40 TDP1 CPT: inactive; TGFb inhibitor: inactive; TDP1 cell noCPT: inactive

Results for COc1cccc(-c2cnc3c(NC(C)=O)cc(-c4ccncc4)cn23)c1 ?
HepG2 viability: inactive; IL1B secr inh: inactive; DT40 TDP1 CPT: inconclusive; TGFb inhibitor: inactive; TDP1 cell noCPT: 16µM

What do the screens show for `CCCc1cc(=O)oc2cc(OCC(=O)NCCc3c[nH]c4ccc(OC)cc34)ccc12`?
HepG2 viability: inactive; IL1B secr inh: inactive; ASM inhibitor: inactive; DT40 TDP1 CPT: 16.4µM; TGFb inhibitor: inactive; TDP1 cell noCPT: 14.6µM

Results for Cc1nnc(NC(=O)CSc2nc3[nH]ncc3c(=O)[nH]2)s1 ?
HepG2 viability: inactive; IL1B secr inh: inactive; ASM inhibitor: inactive; DT40 TDP1 CPT: inconclusive; TGFb inhibitor: inconclusive; TDP1 cell noCPT: 15µM

Results for CC(=O)Nc1ccc(CN2CCN(CCc3ccccc3)C(CCO)C2)cc1 (stereo not given) ?
HepG2 viability: inactive; IL1B secr inh: -79.1; ASM inhibitor: inactive; DT40 TDP1 CPT: inactive; TGFb inhibitor: inactive; TDP1 cell noCPT: inactive

What do the screens show for `CCn1c(=O)c2cc(C(=O)N(C)c3ccc(OC)cc3OC)sc2c2ccccc21`?
HepG2 viability: inactive; IL1B secr inh: inactive; ASM inhibitor: inactive; DT40 TDP1 CPT: inconclusive; TGFb inhibitor: inconclusive; TDP1 cell noCPT: 13µM

Results for CCCn1c(/C=C/c2ccco2)nc2ccccc21 ?
HepG2 viability: inactive; IL1B secr inh: inactive; ASM inhibitor: inactive; DT40 TDP1 CPT: 16µM; TGFb inhibitor: inconclusive; TDP1 cell noCPT: inconclusive

How did COc1ccc(-c2cc(-c3ccccc3O)[nH]n2)cc1OC do in these assays?
HepG2 viability: inactive; IL1B secr inh: inactive; ASM inhibitor: inactive; DT40 TDP1 CPT: inconclusive; TGFb inhibitor: inactive; TDP1 cell noCPT: 18.4µM

How did COc1ccccc1CNC(=O)C1CCN(Cc2nc(-c3ccc(OC)c(OC)c3)oc2C)CC1 do in these assays?
HepG2 viability: inactive; DT40 TDP1 CPT: inactive; TGFb inhibitor: inactive; TDP1 cell noCPT: inconclusive

What do the screens show for `O=C(CN1CCN(C(=O)c2ccco2)CC1)Nc1ccc(F)cc1F`?
HepG2 viability: inactive; IL1B secr inh: inactive; ASM inhibitor: inactive; DT40 TDP1 CPT: inactive; TGFb inhibitor: inactive; TDP1 cell noCPT: inactive

What do the screens show for `Cc1ccc(Nc2nc(NCc3ccco3)c3ccccc3n2)cc1`?
HepG2 viability: inactive; IL1B secr inh: -109; ASM inhibitor: inactive; DT40 TDP1 CPT: 2.6µM; TGFb inhibitor: 11µM; TDP1 cell noCPT: 2.6µM

Results for COCCn1c(-c2ccc(C)cc2)nc2oc3cc(OC)ccc3c(=O)c2c1=O ?
HepG2 viability: inactive; IL1B secr inh: inactive; ASM inhibitor: inactive; DT40 TDP1 CPT: inactive; TGFb inhibitor: inactive; TDP1 cell noCPT: inconclusive

How did COc1ccc(CCNC(=O)c2cc(=O)c3cc(C)cc(C)c3o2)cc1OC do in these assays?
HepG2 viability: inactive; DT40 TDP1 CPT: 20.6µM; TGFb inhibitor: inactive; TDP1 cell noCPT: 23.1µM

Screens (PubChem BioAssay)
